PI5P4K alpha inh = inhibitors of human PI5P4K alpha; P48426; PI5P4Kalpha enzyme, ADP-Glo luminescence, 60 min; hits give low values; AID 652105; 1.2% of 330,000 active; max response, %; active means max response of -50% or lower; further: value at the top dose of about 77 µM; on the % scale 0 is the no-effect control and ±100 the full control effect
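ADP-Glo luminescence end-point read after a 60 min room-temperature kinase reaction of PI5P4Kalpha plus substrate, initiated with ATP at 5 microM final. Buffer: 0.038 M HEPES pH 7.4, EGTA, 0.1% CHAPS, 5% DMSO.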
D3 ag = agonists of human D3 dopamine receptor; P35462; D3R DiscoveRx beta-arrestin cells, luminescence, 90 min; max activation, %; 0.58% of 410,000 active; in the data active means max activation above about 30%; further: 0% is about no effect
Target sequence (P35462 whole entry, looked up): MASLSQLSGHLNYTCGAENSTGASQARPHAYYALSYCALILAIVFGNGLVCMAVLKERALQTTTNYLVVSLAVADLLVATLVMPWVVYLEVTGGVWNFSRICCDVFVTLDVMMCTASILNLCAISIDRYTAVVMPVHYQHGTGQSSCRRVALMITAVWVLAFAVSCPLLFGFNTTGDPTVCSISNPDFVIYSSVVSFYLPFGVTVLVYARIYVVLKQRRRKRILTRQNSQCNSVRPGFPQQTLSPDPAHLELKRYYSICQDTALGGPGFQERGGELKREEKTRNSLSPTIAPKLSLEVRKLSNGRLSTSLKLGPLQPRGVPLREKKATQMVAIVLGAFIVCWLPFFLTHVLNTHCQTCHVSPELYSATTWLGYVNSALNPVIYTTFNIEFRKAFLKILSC
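Cells at 1500/well, incubated overnight, then treated with pinned compounds (dopamine as control) for 90 min at 37 degrees C. DiscoveRx reagent added for 30 - 60 minutes at room temperature; luminescence read.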
DRD3 antagonist = antagonists of human D3 dopamine receptor. 2.5% of 360,000 active. D3R cells, DiscoveRx beta-arrestin luminescence, antagonist mode; hits give low values. max response, negative = inhibition, %. AID 652054. P35462; in the data active means max response below about -50%; further: on the % scale 0 is the no-effect control and ±100 the full control effect
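Cells plated overnight at 1500 cells/well, then exposed to library compounds with dopamine controls for 90 minutes at 37 degrees C. DiscoveRx reagent added for 30–60 minutes at room temperature; luminescence read, quantitative HTS format.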
LDHA inh = inhibitors of human lactate dehydrogenase A. P00338. purified LDHA, NADH/diaphorase-resazurin fluorescence; hits give low values. activity change, % (values are at about 110 or 230 µM). 0.15% of 480,000 active; in the data active means activity change below about -30%;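 further: plate controls were DMSO wells for no effect and wells without enzyme for full effect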
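Remaining NADH was detected by diaphorase (0.133 mg/mL) converting 37 µM resazurin to fluorescent resorufin, read at 0 and 20 minutes. The preceding 5-minute room-temperature reaction used 2 nM LDHA, 0.2 mM sodium pyruvate and 0.06 mM NADH at pH 7.4.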
PI4K2A inh = PI4K2A (human) kinase inhibition | Q9BTU6 | purified PI4K2A, ADP-Glo luminescence, 1 h; hits give low values | activity change, negative = inhibition, % at 76.9 µM | 0.13% of 420,000 active | AID 1346378; in the data active means activity change below about -50%;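 further: -100% = wells without enzyme as full effect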
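In this quantitative HTS, ADP production by PI4K2A was quantified luminescently after 1 h at ambient temperature; 100 microM adenosine served as plate-quality control.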
Numbers without * were called inactive. An excerpt weighted towards active compounds, which were near 3.3% of everything screened.

What do the screens show for `CCNC(=O)NC(=O)C(C)N(C)CC(=O)Nc1cccc2ccccc12` (stereo not given)?
LDHA inh: -33*

Results for CCCN(CCC)C(=O)c1ccc2nc(C)c(C)nc2c1 ?
LDHA inh: 0

What do the screens show for `O=C(CCN1CCN(c2ccccc2F)CC1)Nc1ccc2c(c1)OCO2`?
D3 ag: 40*; DRD3 antagonist: 314; LDHA inh: 1; PI4K2A inh: -7

What do the screens show for `COc1ccc(S(=O)(=O)NNC(=O)c2cccs2)cc1`?
PI5P4K alpha inh: 1; D3 ag: 4; DRD3 antagonist: 9; LDHA inh: 2; PI4K2A inh: 10

What do the screens show for `OC(CNC1CCCc2ccccc21)COc1c(Cl)cccc1Cl` (stereo not given)?
PI5P4K alpha inh: 5; D3 ag: -24; DRD3 antagonist: -78*; LDHA inh: -16; PI4K2A inh: -5

How did O=C1C(Cl)=C(Nc2ccccc2)C(=O)c2ccccc21 do in these assays?
PI5P4K alpha inh: 4; D3 ag: -49; DRD3 antagonist: -74*; LDHA inh: 19; PI4K2A inh: -4

What do the screens show for `COc1ccc(COCC(O)CNC(=O)CC2CCCCC2)cc1` (stereo not given)?
LDHA inh: 2

Results for CCSc1nnc(NC(=O)CSc2sc3c(O)cc(=O)[nH]c3c2C#N)s1 ?
PI5P4K alpha inh: -102*; D3 ag: 19; DRD3 antagonist: 19; LDHA inh: 6; PI4K2A inh: -6

Results for C/C(=N\NC(=O)c1ccccc1Cl)c1ccccn1 ?
PI5P4K alpha inh: -2; D3 ag: -11; DRD3 antagonist: inconclusive; LDHA inh: -2; PI4K2A inh: 0

What do the screens show for `CCCCn1nnnc1C(c1ccccc1OC(F)(F)F)N1CCN(C/C=C/c2ccccc2)CC1` (stereo not given)?
PI5P4K alpha inh: -1; D3 ag: -11; DRD3 antagonist: -59*; LDHA inh: 0; PI4K2A inh: 0

What do the screens show for `Cc1ccc(OCC(O)CN2CCN(c3ccc(C)cc3)CC2)cc1` (stereo not given)?
PI5P4K alpha inh: 12; D3 ag: -21; DRD3 antagonist: -88*; LDHA inh: -1; PI4K2A inh: -4

Results for C=CCSc1nc(N)c2c3c(sc2n1)CN(C)CC3 ?
PI5P4K alpha inh: -3; D3 ag: -12; DRD3 antagonist: -27; LDHA inh: 0; PI4K2A inh: 4

How did CN(C)[C@@H]1CCN(c2ccc3c(c2)OCCCN(C2CC2)S3(=O)=O)C1 do in these assays?
PI4K2A inh: -8

How did Cc1ccc(NC(=O)C2CCCN(S(=O)(=O)c3ccc4[nH]c(=O)oc4c3)C2)cc1 (stereo not given) do in these assays?
LDHA inh: 0

What do the screens show for `COc1cc(/C=N/NC(=O)c2cccnc2)cc(Br)c1O`?
PI5P4K alpha inh: -7; D3 ag: -1; DRD3 antagonist: -5; LDHA inh: 0; PI4K2A inh: 5

What do the screens show for `Cc1nn(C(C)C(=O)c2cccc(Cl)c2)c(C)c1[N+](=O)[O-]` (stereo not given)?
PI5P4K alpha inh: 0; D3 ag: 1; DRD3 antagonist: 11; LDHA inh: -4; PI4K2A inh: -2

Results for CC(C)(C)c1[nH]nc2c1C(c1ccncc1)C(C#N)=C(N)O2 (stereo not given) ?
PI5P4K alpha inh: -51*; D3 ag: 1; DRD3 antagonist: 18; LDHA inh: 3; PI4K2A inh: -2

What do the screens show for `Clc1ccc(N2CCN(c3ncnc4nc[nH]c34)CC2)cc1Cl`?
LDHA inh: -31*

What do the screens show for `CCCCCN1CCCCC(NC(=O)c2ccccc2OC)C1=O` (stereo not given)?
PI4K2A inh: -1

What do the screens show for `O=[N+]([O-])c1cccc(/C=N/N2CCN(Cc3ccccc3)CC2)c1`?
PI5P4K alpha inh: -4; D3 ag: -14; DRD3 antagonist: 4; LDHA inh: -11; PI4K2A inh: 4

What do the screens show for `CCCN(C(=O)/C=C/c1nc2ccccc2s1)C1CCS(=O)(=O)C1` (stereo not given)?
PI5P4K alpha inh: inconclusive; D3 ag: 2; DRD3 antagonist: 20; LDHA inh: 3; PI4K2A inh: -5
